CtBP-E1A blk – qHTS Assay for Inhibitors of the CtBP/E1A Interaction | CtBP / adenovirus E1A interaction (AlphaScreen) | AlphaScreen GST-E1A/His-CtBP binding, 1536-well; hits give low values | activity change, % (test concentration not listed) | 340,000 tested, 0.49% active | AID 651724, 2012; in the data active means activity change below about -65%; inconclusive means mostly about -30% to -63%
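GST-E1A and His-tagged CtBP (125 nM each as 5X stock) were preincubated with pin-transferred compound for 2 h at 37 °C in the dark, then glutathione donor and nickel acceptor beads were added for 1 h before AlphaScreen reading.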
TDP1 block – qHTS Assay for Inhibitors of Tyrosyl-DNA Phosphodiesterase (TDP1); Tyrosyl-DNA phosphodiesterase 1 (Homo sapiens), Q9NUW8; recombinant TDP1, AlphaScreen DNA substrate cleavage; Potency, µM (titrated, usually from 130 µM), for the others: at the highest dose activity change, negative = inhibition, most hits filed as inhibitors; 350,000 tested, 0.28% active; AID 485290, 2010; further: potency means the concentration at half of the fitted maximal effect; nearly all actives have a fitted effect of over 40% in size
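E. coli-derived human Tdp1, 1 nM final. Cpd preinc 15 min RT; substrate 15 nM final, 5 min RT; AS bead mix 10 ug/ml final, 10 min RT. Signal loss = tyrosine-FITC cleavage. No-enzyme wells = max signal.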
Six1-Eya2 blk – qHTS Assay for Inhibitors of the Six1/Eya2 Interaction; 360,000 tested, 0.56% active; activity change, % (no concentration beside the values); AlphaScreen GST-Six1/His-Eya2 binding, biochemical; hits give low values; Homeobox protein SIX1 (Homo sapiens) + Protein phosphatase EYA2 (Homo sapiens), …; in the data active means activity change below about -65%; inconclusive means mostly about -30% to -63%
Target sequence (O00167 whole entry, looked up): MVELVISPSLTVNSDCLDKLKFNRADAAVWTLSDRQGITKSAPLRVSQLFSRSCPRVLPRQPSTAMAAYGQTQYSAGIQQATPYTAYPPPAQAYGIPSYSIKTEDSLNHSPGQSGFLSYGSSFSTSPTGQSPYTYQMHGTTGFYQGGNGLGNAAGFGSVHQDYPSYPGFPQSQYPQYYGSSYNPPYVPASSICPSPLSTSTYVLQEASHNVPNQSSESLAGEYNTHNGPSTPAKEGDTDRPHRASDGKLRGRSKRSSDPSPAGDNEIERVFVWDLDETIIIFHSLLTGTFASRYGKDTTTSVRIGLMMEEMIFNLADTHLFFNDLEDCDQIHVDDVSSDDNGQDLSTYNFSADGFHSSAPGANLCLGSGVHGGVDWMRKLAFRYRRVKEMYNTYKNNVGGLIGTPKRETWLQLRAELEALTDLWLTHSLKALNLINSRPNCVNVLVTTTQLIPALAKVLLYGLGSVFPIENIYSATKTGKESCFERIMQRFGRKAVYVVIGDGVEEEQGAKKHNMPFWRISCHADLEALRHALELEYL
Target sequence (Q15475 whole entry, looked up): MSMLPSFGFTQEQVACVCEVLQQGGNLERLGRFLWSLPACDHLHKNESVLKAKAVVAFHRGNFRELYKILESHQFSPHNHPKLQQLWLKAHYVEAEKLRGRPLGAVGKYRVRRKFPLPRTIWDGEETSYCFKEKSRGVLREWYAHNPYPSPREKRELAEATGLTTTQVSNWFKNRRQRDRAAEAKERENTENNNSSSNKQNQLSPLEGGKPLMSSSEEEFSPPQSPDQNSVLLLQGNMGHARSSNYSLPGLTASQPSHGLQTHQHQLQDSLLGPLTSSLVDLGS
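GST-Six1 + His-Eya2 (5X stock: 250/500 nM); Tris pH 8.0, 300 mM NaCl, 0.05% BSA, 0.02% Tween 20; GSH donor/Ni acceptor beads; 1 h 37 °C dark; AlphaScreen readout.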
IL1B secr inh – qHTS for Inhibitors of Inflammasome Signaling: IL-1-beta AlphaLISA Primary Screen; activity change, % at 57.5 µM; THP-1 LPS/ATP IL-1B secretion, AlphaLISA, 16 h; hits give low values; 360,000 tested, 4.7% active; AID 743279, 2014; in the data active means activity change below about -50%; inconclusive means mostly about -30% to -49%
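Secreted IL-1B measured by AlphaLISA bead assay after 16 h compound exposure of THP-1 cells; compounds (final up to 57.5 uM) added 1 h before LPS (250 ng/mL) and ATP (1.25 mM) stimulation; lower signal means less secretion.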
DT40 TDP1 no CPT – qHTS for Inhibitors of human tyrosyl-DNA phosphodiesterase 1 (TDP1): qHTS in cells in absence of CPT; Potency, µM (highest dose often 46.2 µM), inactives show top-dose activity change, negative = growth inhibition, hits mostly inhibitors; DT40 Tdp1-/- hTDP1 cells, no CPT, ATP luminescence, 48 h; 420,000 tested, 15% active; AID 686978, 2013; further: potency means the concentration at half of the fitted maximal effect; nearly all actives have a fitted effect of over 55% in size
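Luminescent ATP content (CellTiter-Glo) served as the growth readout. Knockout chicken DT40 cells expressing human TDP1 were exposed to compounds without camptothecin for a minimum 48 hr at 37 °C.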
TDP1 cell CPT – qHTS for Inhibitors of human tyrosyl-DNA phosphodiesterase 1 (TDP1): qHTS in cells in presence of CPT; 420,000 tested, 12% active; Potency, µM (top dose mostly 46.2 µM), for inactives: at the highest dose activity change, negative = growth inhibition, most hits filed as inhibitors; chicken DT40 Tdp1-/-;hTDP1 cells + 20 nM CPT, ATP luminescence, 48 h; further: potency means the concentration at half of the fitted maximal effect; nearly all actives have a fitted effect of over 55% in size
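Chicken DT40 Tdp1-/- cells stably complemented with human TDP1 were seeded at 400 cells/well in medium containing 20 nM camptothecin, exposed to pin-transferred compounds, and grown at 37 °C for at least 48 hr. Viability was read as ATP luminescence.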
* hit, by the source's call; ? = inconclusive; nt = no result given; [ ] = another dose, or the depositor's remark. Compounds with a hit are over-represented: about 18% of the library has one in this group of screens. Unless noted, the call rests on the fitted dose curve; in most records, active means well fitted curve in the direction sought with a large enough effect; inconclusive means small, poorly fitted or top-dose-only effect, or another doubt; inactive means no such curve, though single readings can be large; an effect the other way counts as inactive or inconclusive. On the % scale 0 is the no-effect control and ±100 the full control effect.

SMILES | CtBP-E1A blk | TDP1 block | Six1-Eya2 blk | IL1B secr inh | DT40 TDP1 no CPT | TDP1 cell CPT
Clc1ccc(-c2cnnc(-c3ccccn3)n2)cc1 | -84.0* | 3.7% | -86.3* | 9.2 | ? | ?
CC(C)[C@H](NC(=O)OC(C)(C)C)c1cc(C(=O)N(C)CCN(C)C)c(N)s1 | -2.0 | nt | 2.5 | -13.3 | 11.9% | 0.6%
O=C1C(O)=C(O)C(=O)c2ccccc21 | 15.6 | nt | 5.1 | 22.7 | ? | ?
COc1ccc(CC(=O)Nc2cc(S(=O)(=O)N3CCOCC3)ccc2N2CCCC2)cc1 | 0.3 | nt | 2.3 | 13.0 | -12.7% | 0.8%
CCCCCn1c(=O)[nH]c2cc(C(=O)N3CCN(c4ccc(C(C)=O)cc4)CC3)ccc2c1=O | -10.3 | nt | -8.1 | -20.6 | 14.6µM* | 14.6µM*
CC1(C(=O)NCc2cccc3ccccc23)CCN1C(=O)Cc1ccc(-c2ccccc2)cc1 (stereo not drawn) | -2.1 | nt | -3.0 | -103.9* | ? | ?
CC(=O)N1CCC(=NNc2ncc(C(F)(F)F)cc2Cl)CC1 | -9.4 | 4.6% | -17.3 | 110.8 | ? | ?
c1ccc(CNc2c3ccccc3nc3ccccc23)cc1 | nt | nt | 5.3 | -99.9* | 18.4µM* | 13µM*
CC(=O)Nc1ccc(NC(=O)C(C)OC(=O)c2ccccc2Sc2ccccc2C#N)cc1 (stereo not drawn) | 0.0 | -2.6% | 0.0 | 18.8 | ? | ?
COc1ccc(-c2cc(C(=O)N3CCN(c4ccccc4F)CC3)c3ccccc3n2)c(OC)c1 | 8.5 | 1.5% | 0.2 | -2.3 | 18.4µM* | ?
CCN(CCCNC(=O)CCc1nc(-c2ccc(C)cc2)no1)c1cccc(C)c1 | ? | 4.2% | -25.8 | -9.3 | ? | ?
CCCCNC(=O)CSc1nc(COc2ccccc2)nc2ccccc12 | 1.1 | 2.5% | -0.2 | -98.7* | ? | -12.3%
O=C([O-])c1cc(-c2ccccc2)cc(-c2ccccc2)[n+]1CCc1ccc(Cl)cc1 | -23.7 | nt | -6.7 | ? | 6.51µM* | 4.61µM*
CCOc1cc(-c2ccc(OC(=O)c3ccccc3F)cc2)cc(=O)c2c(C)oc(C)c12 | nt | 4.7% | nt | nt | 13µM* | 13µM*
O=C(NCc1cccc(Cl)c1)c1ccc2c(c1)nc1n2CCOC1 | nt | 5.4% | nt | nt | ? | 0.5%
CCOC(=O)C1=CN(CC2CCCO2)C=C(C(=O)OCC)C1c1ccccc1C(F)(F)F (stereo not drawn) | 23.9 | nt | 31.1 | -11.2 | 18.4µM* | ?
COc1ccc2[nH]c(C)c(CCNC(=S)Nc3ccc(C)cc3)c2c1 | nt | 8.1% | -22.6 | -25.7 | ? | 18.4µM*
CC12CNCC(C)(CN(C(c3ccccc3)c3ccccc3)C1)C2 | -7.7 | 0.0% | 4.4 | -80.7* | 13µM* | 16.4µM*
Cc1cc(Cl)ccc1OCCCC(=O)Nc1cccnc1 | 3.9 | 2.0% | 22.3 | 2.8 | 23.1µM* | 14.6µM*
CC1CCC(C(C)C)[C@H](OC(=O)c2ccccc2)C1 (stereo partly drawn) | nt | -5.3%[56.1 µM] | nt | nt | 16.8% | 7.2%
Cc1cccc(NC(=O)c2cccc(NC(=O)Cc3cccs3)c2)c1 | 2.3 | 0.0% | 3.0 | -11.7 | -28.3% | 1.8%
O=C1c2ccccc2C(=O)c2[nH]c(=O)[nH]c21 | ? | nt | ? | ? | 1.84µM* | 2.06µM*
O=C(Nc1ccc(S(=O)(=O)Nc2ncccn2)cc1)c1ccccc1Cl | nt | 1.9%[2.28 µM] | -4.8 | 0.9 | -16.4% | -4.4%
CCOc1ccc(NS(=O)(=O)c2ccc(NC(=S)NC(=O)C(C)C)cc2)cc1 | 6.1 | 6.7% | -3.1 | 12.4 | ? | 20.6µM*
CC(C)C(=O)Nc1cccc(-c2nc3ncccc3o2)c1 | -27.2 | nt | -25.3 | 0.0 | 20.4% | 3.0%
SMILES | CtBP-E1A blk | TDP1 block | Six1-Eya2 blk | IL1B secr inh | DT40 TDP1 no CPT | TDP1 cell CPT
Cc1ccc(NC(=O)c2nc[nH]c2C(=O)N2CCc3ccccc3C2)cc1 | 1.8 | 0.1% | 0.6 | 1.4 | -24.9% | -24.8%
CCOC(=O)/C=c1\s/c(=C\c2c(OC)ccc3ccccc23)c(=O)n1CC(=O)NCC1CCCO1 (stereo not drawn) | -10.3 | 3.0% | -5.4 | 31.4 | 20.6µM* | ?
CCCCOc1cccc(C(=O)N(Cc2cccs2)c2ccc(OC)cc2)c1 | nt | -9.9% | nt | nt | 6.51µM* | ?
Cc1cc(C)n2c(Nc3ccc(C(C)C)cc3)c(-c3ccsc3)nc2n1 | nt | 7.5% | nt | nt | ? | ?
O=C(CCN1CCCCC1)c1ccccc1 | 7.2 | 8.6% | 3.4 | -3.7 | 12.6µM* | 11.2µM*
COc1ccc(-c2cc(C(=O)Nc3ccc(OC)c(OC)c3)no2)cc1 | 0.5 | nt | 0.8 | -11.1 | -8.5% | 3.2%
COc1ccc(C2Nc3ccc(NC(C)=O)cc3C(=O)N2Cc2ccccc2)cc1COc1ccc(NC(C)=O)cc1 (stereo not drawn) | nt | -1.8% | nt | nt | 17.8µM* | ?
COc1ccc(Cl)cc1CC1(C)C(=O)Nc2ccc(S(=O)(=O)NC3CCCCC3)cc21 (stereo not drawn) | -2.8 | nt | -2.0 | -9.2 | ? | 23.1µM*
Cc1ccc(C(=O)Nc2cccc(C(=O)O)c2)cc1 | -1.9 | 4.0% | 11.4 | 10.5 | -15.1% | -26.5%
Cc1ccc(C)c(Nc2ccc(C(=O)NCCc3ccccc3)cn2)c1 | -2.7 | 5.5% | 1.9 | -4.1 | -20.6% | ?
CCCc1[nH]nc2c1C(c1ccc(O)cc1OCC)C(C#N)=C(N)O2 (stereo not drawn) | 0.1 | 0.0% | -29.1 | -75.6* | ? | ?
CC(C)C(c1nnnn1C(C)(C)C)N1CCOCC1 (stereo not drawn) | 3.1 | 3.1% | 9.1 | 5.2 | -19.0% | -8.7%

Bioassay records: PubChem BioAssay, National Center for Advancing Translational Sciences (NCATS)
